Source: PubChem (National Center for Advancing Translational Sciences (NCATS))
DRD3 antagonist = blocks the human D3 dopamine receptor | AID 652054 | D3R cells, DiscoveRx beta-arrestin luminescence, antagonist mode; active compounds read low | hit rate 2.5% among 360,000 | P35462 | max response, negative = inhibition, %; in the data active = max response below about -50%; inconclusive = no clear call, values can overlap the other calls; also: % is scaled to controls: 0 for no effect and ±100 for the full control effect
Target sequence (P35462 whole entry, looked up): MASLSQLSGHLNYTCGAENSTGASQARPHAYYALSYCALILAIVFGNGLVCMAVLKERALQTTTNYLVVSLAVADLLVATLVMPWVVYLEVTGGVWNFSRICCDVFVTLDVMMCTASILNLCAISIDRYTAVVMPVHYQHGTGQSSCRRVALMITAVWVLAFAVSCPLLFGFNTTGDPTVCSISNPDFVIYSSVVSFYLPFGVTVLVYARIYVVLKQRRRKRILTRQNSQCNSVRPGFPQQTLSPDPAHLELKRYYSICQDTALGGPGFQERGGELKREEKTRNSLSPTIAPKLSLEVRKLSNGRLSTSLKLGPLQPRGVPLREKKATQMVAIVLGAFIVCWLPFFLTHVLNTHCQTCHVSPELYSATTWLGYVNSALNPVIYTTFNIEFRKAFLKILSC
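Cells plated overnight at 1500 cells/well, then exposed to library compounds with dopamine controls for 90 minutes at 37 degrees C. DiscoveRx reagent added for 30–60 minutes at room temperature; luminescence read, quantitative HTS format.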
TDP1 cell CPT = growth inhibition of DT40 Tdp1-/-;hTDP1 cells with camptothecin (screen for TDP1 inhibitors); chicken DT40 Tdp1-/-;hTDP1 cells + 20 nM CPT, ATP luminescence, 48 h; Potency, µM (top dose mostly 46.2 µM), without a hit: at the highest dose activity change, negative = growth inhibition, most hits filed as inhibitors; hit rate 12% among 420,000; AID 686979; also: potency is read from the fitted curve at half-maximal effect; % is scaled to controls: 0 for no effect and ±100 for the full control effect; nearly all actives have a fitted effect of over 55% in size
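Cell growth measured by CellTiter-Glo luminescence after a minimum 48 h, 37 C compound exposure with 20 nM CPT in Tdp1-knockout DT40 cells stably expressing hTDP1, seeded 400/well; qHTS titration format.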
DT40 TDP1 no CPT = qHTS for Inhibitors of human tyrosyl-DNA phosphodiesterase 1 (TDP1): qHTS in cells in absence of CPT | DT40 Tdp1-/- hTDP1 cells, no CPT, ATP luminescence, 48 h | Potency, µM (series often up to 46.2 µM), without a hit: at the top dose activity change, negative = growth inhibition, hits mostly inhibitors | hit rate 15% among 420,000 | AID 686978, 2013; also: potency is read from the fitted curve at half-maximal effect; % is scaled to controls: 0 for no effect and ±100 for the full control effect; nearly all actives have a fitted effect of over 55% in size
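Readout: luminescence from CellTiter-Glo after 30 min in the dark at RT. Cells: DT40 Tdp1-/- with stable hTDP1, 400/well. Exposure: compounds alone, ≥48 hr, 37 °C.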
DRD3 agonist = D3 dopamine receptor (human) agonism; P35462; D3R DiscoveRx beta-arrestin cells, luminescence, 90 min; max activation, %; hit rate 0.58% among 410,000; in the data active = max activation above about 30%; also: 0% is about no effect
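Agonist mode: compounds and dopamine controls were applied to plated cells for 90 min at 37 degrees C after an overnight attachment at 1500 cells/well. Luminescent read-out followed 30 - 60 minutes at room temperature with DiscoveRx detection reagent.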
IL1B secr inh = inhibitors of inflammasome signaling (IL-1 beta secretion); THP-1 LPS/ATP IL-1B secretion, AlphaLISA, 16 h; active compounds read low; activity change, % at 57.5 µM; hit rate 4.7% among 360,000; AID 743279; in the data active = activity change below about -50%; inconclusive = mostly about -30% to -49%; also: % is scaled to controls: 0 for no effect and ±100 for the full control effect
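Secreted IL-1B measured by AlphaLISA bead assay after 16 h compound exposure of THP-1 cells; compounds (final up to 57.5 uM) added 1 h before LPS (250 ng/mL) and ATP (1.25 mM) stimulation; lower signal means less secretion.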
ClpP mod = qHTS Assay for Activators of ClpP | ATP-dependent Clp protease proteolytic subunit (Bacillus subtilis (strain 168)), P80244 | purified B. subtilis ClpP, FRET peptide cleavage, 20 min | Potency, µM (doses to about 57.5 µM), without a hit: at the highest dose activity change, negative = active | hit rate 1.9% among 340,000 | AID 651965, 2013; active = well fitted falling curve with a large enough effect; inconclusive = small, poorly fitted or top-dose-only effect; inactive = no such curve, though single readings can be large or run the other way; also: potency is read from the fitted curve at half-maximal effect; the source files actives as falling curves though it sought activators and does not explain the sign; nearly all actives have a fitted effect of over 65% in size
Target sequence (P80244 whole entry, looked up): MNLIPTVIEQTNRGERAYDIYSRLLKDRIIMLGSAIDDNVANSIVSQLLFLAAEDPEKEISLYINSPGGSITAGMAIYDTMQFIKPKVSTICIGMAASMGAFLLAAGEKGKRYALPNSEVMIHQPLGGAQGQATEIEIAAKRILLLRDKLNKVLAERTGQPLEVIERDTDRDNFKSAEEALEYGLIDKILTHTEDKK
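Purified B. subtilis ClpP, 10 microg/mL final in Tris/HCl pH8 with KCl, BSA, glycerol and Tween-20, cleaved an Abz/nitrotyrosine-quenched decapeptide. Fluorescence (ex 320, em 430) was read at 0 and 20 min at room temperature. Delta was normalized to 5.8 microM ADEP and DMSO/no-enzyme controls.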
* hit, by the source's call; ? = inconclusive; / = not tested or not shown. An excerpt weighted towards active compounds, which were near 21% of everything screened. Unless noted, calls follow the shape of the dose curve; as a rule, active = well fitted inhibition curve with a large enough effect; inconclusive = small, poorly fitted or top-dose-only effect; inactive = flat fitted curve, though single readings scatter.

SMILES	DRD3 antagonist	TDP1 cell CPT	DT40 TDP1 no CPT	DRD3 agonist	IL1B secr inh	ClpP mod
N#Cc1nc(-c2ccc(F)cc2)oc1NCc1ccccc1	-14.0	?	?	-7.3	27.8	5.0%
CCCC(=O)Nc1cc(-c2cn3cccnc3n2)ccc1OC	-4.1	-6.6%	-4.5%	1.6	-12.0	?
CCOc1ccc2nc(N(CCN(C)C)C(=O)/C=C/c3cccs3)sc2c1	-19.2	?	23.1µM*	-6.8	-71.3*	0.3%
CCCCCOc1ccc(C(O)C(CN2CCOCC2)c2ccccc2)cc1 (configuration not stated)	-0.9	?	?	10.4	-61.8*	/
COc1ccc(-c2noc(N3CCC(C(=O)Nc4cccc(C)c4C)CC3)n2)cc1	/	?	14.6µM*	2.4	/	1.8%
O=C(Cc1cccs1)Nc1ccccc1F	14.8	5.2%	-7.4%	6.8	8.1	0.9%
COc1ccccc1N1CCN(C(=O)C2CCCN(S(=O)(=O)c3ccc(C)cc3)C2)CC1 (configuration not stated)	1.1	16.4µM*	10.3µM*	-1.2	-26.2	-0.3%
Cc1c(NC(=O)COC(=O)/C=C/c2ccc(Cl)cc2)c(=O)n(-c2ccccc2)n1C	-14.1	-2.2%	-19.0%	-5.9	-21.5	/
COc1cc(-c2nnc(COc3ccc4cc(Br)ccc4c3)o2)cc(OC)c1OC	12.0	23.1µM*	20.6µM*	5.0	56.7	-2.1%
Fc1cccc(Cc2c(C3CCCCC3)nc3c4ccccc4ccn23)c1	0.0	23.1µM*	13µM*	-17.0	0.0	4.7%
Cc1c(C(=O)NCc2ccc3c(c2)OCO3)sc2nc(-c3ccc(F)cc3)cn12	16.0	?	16.4µM*	-2.4	-16.9	-4.7%
CCOc1ccccc1NC(=O)CCc1c(C)nc2c(c(C)nn2-c2ccccc2)c1C	/	16.4µM*	16.4µM*	-5.0	/	-28.0%
O=C(CN1CCCCCC1)Nc1cccc([N+](=O)[O-])c1	-82.6*	-3.0%	-14.0%	-6.7	-7.1	-1.1%
c1ccc(Cc2nc3ccccc3s2)cc1	0.2	-10.2%	-17.4%	-4.7	6.5	/
COc1ccc(-c2cc(=O)c3ccccc3s2)cc1	2.9	?	?	1.9	-59.5*	-4.8%
O=C(NCC(c1ccco1)N1CCCC1)c1ccccc1Sc1ccc(C(F)(F)F)cc1[N+](=O)[O-] (configuration not stated)	-15.8	?	?	0.0	-75.5*	0.7%
O=C(NCc1cccnc1)c1ccccc1NS(=O)(=O)c1ccc(Br)cc1	?	-24.7%	-29.4%	-0.9	19.2	-2.9%
CC1CC2(CCCC2)N(C(=O)c2ccccc2)Cc2ccccc21 (configuration not stated)	4.6	9.2µM*	?	1.4	-16.2	2.0%
Cc1cc(C)c2c(n1)nn1c(C)c(CCC(=O)NCc3ccc(Cl)cc3)c(C)nc21	/	-25.9%	?	-4.4	/	?
CCOC(=O)c1ccc(N2C(=O)c3n[nH]c(C)c3C2c2ccc(O)cc2)cc1 (configuration not stated)	-10.7	-19.6%	?	-2.3	14.7	2.0%
CCOC(=O)N/N=C/c1ccccc1OCc1ccc(Cl)cc1	0.0	?	29.1µM*	-9.4	-21.6	0.3%
CSCCC(C(=O)Nc1c(C)cccc1C)N(C)CCc1ccccc1 (configuration not stated)	10.9	18.4µM*	16.4µM*	1.4	-2.5	-0.5%
CC1CCCN(C(=O)c2sc3cc([N+](=O)[O-])ccc3c2Cl)C1 (configuration not stated)	20.0	25.9µM*	16.4µM*	-8.0	-17.7	-1.5%
CSCCC(NS(=O)(=O)c1ccc2c(c1)oc(=O)n2C)C(=O)NCc1cccs1 (configuration not stated)	4.7	-0.2%	-22.0%	2.9	20.1	/
COc1cc(CNc2ccc(N3CCN(C(C)=O)CC3)cc2)ccc1OCc1ccc(F)cc1	18.6	?	16.4µM*	7.4	-18.8	/
SMILES	DRD3 antagonist	TDP1 cell CPT	DT40 TDP1 no CPT	DRD3 agonist	IL1B secr inh	ClpP mod
CC(C(=O)O)c1ccc(-c2ccccc2)c(F)c1 (configuration not stated)	2.4	-2.2%	-9.9%	11.6	2.4	-0.7%
CCc1cccc(C)c1NC(=O)CSc1nnc(-c2cc3cc(Br)ccc3o2)n1CC	0.0	23.1µM*	18.4µM*	-3.6	-24.8	?
O=C(Nc1ccc(Cl)cc1)c1cccc(NC2=NC3CS(=O)(=O)CC3S2)c1 (configuration not stated)	-5.4	16.1%	18.6%	-5.3	-17.9	-1.0%
COc1cc(OC)c(OC)cc1CN1CCN(C(=O)CC(C)C)CC1	1.6	-11.8%	-12.3%	-1.6	17.6	1.4%
O=C(Nc1cccc(C(=O)NC2CC2)c1)c1ccc(Cl)c(S(=O)(=O)N2CCOCC2)c1	19.4	-28.2%	?	0.5	15.0	0.1%
CCOC(=O)C(C)Sc1ncnc2c1c(-c1ccccc1)cn2-c1ccc(OC)cc1 (configuration not stated)	-12.2	-8.0%	-18.4%	-3.7	13.6	25.1µM*
CC(=O)Nc1cccc(NC(=O)C(=O)NCC(c2ccco2)N2CCc3ccccc32)c1 (configuration not stated)	9.8	?	?	0.4	-7.6	/
O=C(CC1c2cc(F)ccc2C=C(c2ccsc2)N1c1ccc(C#CCCO)cc1)c1ccco1 (configuration not stated)	11.8	?	20.6µM*	0.0	-11.3	-6.8%
COc1ccccc1C(=O)CSc1nccn1C	?	?	16.4µM*	-14.6	-18.8	/
Cc1ccc(Nc2sc(C(=O)c3ccc(F)cc3)c(N)c2S(=O)(=O)c2ccc(C)cc2)cc1	/	18.4µM*	?	-4.4	/	-10.8%
O=C(O)CC(c1ccccc1)c1ccc2c(c1)OCO2 (configuration not stated)	40.6	-6.6%	-13.0%	3.7	0.7	-2.1%
